The campaign covered roughly 360,000 compounds. About 2,600 (0.72%) were called active. About 5% were inconclusive and are not listed. Only a selection was taken, and actives are over-represented in it overall. A number with no mark means an inactive call. The call rests on the fitted dose curve; in most records, active means well fitted inhibition curve with a large enough effect; inconclusive means small, poorly fitted or top-dose-only effect; inactive means no such curve, though single readings can be large or run the other way.
On the % scale 0 is the no-effect control and ±100 the full control effect; potency means the concentration at half of the fitted maximal effect.

The nature of the assay: Primary qHTS for Inhibitors of ATXN expression. Further: nearly all actives have a fitted effect of over 55% in size. The conditions noted are these: HEK-293 ATXN2-luciferase reporter, luminescence, 24 h; series mostly up to 57 µM; activity change, negative = inhibition: at the top concentration. The essentials:
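ATXN2-luciferase reporter cells (luciferase flanked by upstream and downstream ATXN2 gene portions) were treated 24 h at 37 °C with compounds at up to 57 uM. SteadyGlo luminescence gave expression; GF-AFC fluorescence gave viability.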
Background: In qHTS, concentration-response curves come from the screen itself.
On to `COc1ccc(OCC(O)CNCCNc2nccc(C(F)(F)F)n2)cc1` (stereo not given), for which the “activity change, negative = inhibition” value is -14.1%. Take `CC(C)C[C@H]1CNC(=O)C(=O)N1C[C@H]1CCCN1C[C@H](Cc1ccc(O)cc1)N1C[C@H](CC(C)C)N(CC2CCCCCC2)C(=O)C1=O`: the “activity change, negative = inhibition” value was -4.69%. Still for that read-out and setting: for `Cc1ccc(NC(=O)c2cccc(S(=O)(=O)N3CCCc4ccccc43)c2)nc1` the value was -32.7%. Consider `O=C(NCc1ccc(F)cc1)c1ccc2nc(N3CCCCC3)sc2c1`, for which the “activity change, negative = inhibition” value is 8.82%.

As to `O=C(CCl)N(Cc1cccc([N+](=O)[O-])c1)c1cccc(Cl)c1`, the Potency was 2.38 µM (active). Still for that read-out and setting: the value for `CC(C)CC[n+]1ccn(C2=C([O-])c3ccccc3C(=O)/C2=N\S(=O)(=O)c2ccccc2)c1` was 31.6 µM (active). `O=C(O)c1cc([N+](=O)[O-])c(Nc2cccc3ccccc23)c([N+](=O)[O-])c1`: the “activity change, negative = inhibition” value is 46.8%. For `CCOC(=O)N1CCN([N+]([O-])=NOc2ccc([N+](=O)[O-])cc2[N+](=O)[O-])CC1`, the “activity change, negative = inhibition” value is 16.8%. Take `C=CCn1c(C)cc(C2=NNC(=NCC)SC2)c1C`: the Potency was 0.447 µM (active).

As to `Cc1ccccc1NC(=O)Cn1c(=O)n(Cc2ccco2)c(=O)c2ccc(C(=O)NC3CCCC3)cc21`, the “activity change, negative = inhibition” value was -0.759%. On the same count and under the same terms, the value for `CCCc1c2oc(C(=O)O)cc(=O)c2cc2c(=O)cc(C(=O)O)n(CC)c12` was 3.26%; that for `CCn1c(-c2nonc2N)nc2c(C#CC(C)(C)O)ncc(OC[C@H]3CCCNC3)c21` was -12.9%; that for `O=C(NC(=O)c1ccccc1)Nc1ccccc1O` was -7.29%. Same read-out and setting: the value for `CCc1ccc(OC2(C)CCN(CCOc3ccc(C)cc3)C2)cc1` (stereo not given) was -24.5%; that for `Cc1ccc(C)c(N2CCN(C(=O)CCCn3c(=O)c4cccn4c4cccnc43)CC2)c1` was -30.8%. Turning to `CCCCN1CCC(CNC(=O)c2c3n(c4ccccc24)CCCO3)CC1`, the “activity change, negative = inhibition” value is 53%. For `O=C(NC(c1ccc(Cl)cc1)c1cnccn1)C1CCN(Cc2ccc(Cl)cc2)CC1` (stereo not given), the “activity change, negative = inhibition” value is -9.15%. The same measure, in the same setting: for `CCCCOCCOC(=O)c1cccnc1` the value was -6.2%. Still for that read-out and setting: for `CCOC(=O)c1c(C)oc2nc(C)nc(Nc3ccc(CC)cc3)c12` the value was 12.1%; for `CC(=O)O[C@]1(C(C)=O)CC[C@@H]2[C@@H]3C[C@H](C)C4=CC(=O)CC[C@]4(C)[C@H]3CC[C@@]21C`, 11.3%; for `Cc1ccc(SCC(=O)Nc2ccc3oc(-c4ccccc4C)nc3c2)cc1`, 4.47%.
